Drawing on PubChem BioAssay AID651813 (National Center for Advancing Translational Sciences (NCATS), 2012), this text covers Potency and max response for 90 compounds.

The whole screen tested about 2,100 compounds, of which about 1,100 (52%) were called active. Not shown: some 27% with an inconclusive outcome. So high a share suggests a set chosen from earlier hits. The list shows a part of the results. A number with no mark means an inactive call. Calls follow the shape of the dose curve; as a rule, active = well fitted inhibition curve with a large enough effect; inconclusive = small, poorly fitted or top-dose-only effect; inactive = no such curve, though single readings can be large or run the other way.
Potency is read from the fitted curve at half-maximal effect.

Sequence of DNA dC->dU-editing enzyme APOBEC-3G (Homo sapiens) (Q9HC16 whole entry, looked up): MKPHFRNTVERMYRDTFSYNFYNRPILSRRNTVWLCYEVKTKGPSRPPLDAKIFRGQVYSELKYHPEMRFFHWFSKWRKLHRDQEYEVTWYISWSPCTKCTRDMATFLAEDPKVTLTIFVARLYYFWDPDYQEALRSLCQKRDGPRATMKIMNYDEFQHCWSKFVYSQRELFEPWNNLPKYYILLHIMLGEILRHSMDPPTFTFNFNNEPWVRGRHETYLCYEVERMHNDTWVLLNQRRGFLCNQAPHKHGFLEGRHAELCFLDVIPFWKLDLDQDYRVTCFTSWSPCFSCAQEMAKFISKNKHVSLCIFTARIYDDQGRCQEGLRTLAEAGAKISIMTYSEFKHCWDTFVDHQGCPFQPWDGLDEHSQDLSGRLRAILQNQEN

This experiment has as its target DNA dC->dU-editing enzyme APOBEC-3G (Homo sapiens) (UniProt Q9HC16). The experiment in a line: qHTS for inhibitors of Vif-A3G interactions: Cherry picks counterscreen.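 Also: hits raise yellow fluorescence by blocking Vif-driven A3G-eYFP degradation; nearly all actives have a fitted effect of over 70% in size.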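 As to max response: max response given as percent of control signal.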 Conditions: HeLa A3G-eYFP + Vif (tagged APOBEC3G with the HIV-1 protein that degrades it), eYFP fluorescence, 24 h. In a few lines:
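Readout is eYFP fluorescence (488 nm excitation, 500-530 nm emission) measured on Acumen Explorer after 24 h compound exposure, several concentrations, at 37 deg C. Cells: HeLa stably co-expressing Vif and C-terminally eYFP-tagged A3G; MG132 positive control.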
Turning to `O=C(NCc1cc(C(F)(F)F)ccc1Cl)c1cccc2c1C(=O)c1ccc(N3CCC(Cc4ccccc4)CC3)cc1S2(=O)=O`, the Potency was 14 µM (active).

As for `COc1cc(SC)ccc1C(=O)N1CCN(c2ccccc2OC)CC1`, the Potency was 5.59 µM (active).

With `Cc1c(C(=O)Nc2ccc(C(C)C)cc2)sc2nc3n(c(=O)c12)CCC3`, the max response is 6.74%.

On to `Cc1cc(C)c2nc(SCC(=O)N3CC(=O)Nc4ccccc43)c(C#N)cc2c1`, for which the Potency was 1.4 µM (active).

As for `CC(C)n1cc(NC(=O)c2cc(-c3ccccc3)on2)cn1`, the Potency was 5.59 µM (active).

Regarding `CCOC(=O)c1[nH]c(C)c(C(=O)Nc2cc(OC)ccc2OC)c1C`, the Potency is 3.53 µM (active).

As for `Cc1ccsc1/C=N\NC(=O)c1n[nH]c2c1CCC2`, the Potency is 7.04 µM (active).

`O=C(c1ccccn1)C1CCCN(Cc2cn[nH]c2-c2cc3ccccc3o2)C1` (stereo not given): the max response is 0.488%.

For the compound `COC(=O)c1c(N2C(=O)[C@H]3[C@@H](C2=O)[C@]2(C(=O)Nc4c(C)cccc42)N2CCC[C@@H]32)sc(C)c1C`, the Potency is 6.27 µM (active).

`N#CCc1ccc(NC(=O)/C=C/c2ccc([N+](=O)[O-])o2)cc1`: the Potency was 13 µM (active).

As to `Cc1ccc(O)c(Nc2c3ccccc3nc3ccccc23)c1`, the max response is 10.9%.

As for `CC1=C(C(=O)Nc2cccc(F)c2)C(c2ccsc2)C2=C(CC(C)(C)CC2=O)N1` (stereo not given), the Potency is 1.98 µM (active).

As for `COc1cc(N2CCCC2)c(OC)cc1/C=C(/C#N)c1ccc(F)cc1`, the Potency was 8.2 µM (active).

As for `CCOc1cc(/C=C2\CN(C)C/C(=C\c3ccc(O)c(OCC)c3)C2=O)ccc1O`, the Potency was 5.59 µM (active).

Turning to `Cn1c(/C=C/c2ccc([N+](=O)[O-])o2)nc2ccccc2c1=O`, the Potency is 14.6 µM (active).

`CCOc1ccccc1C1CC(=O)NC2=C1C(=O)CCC2` (stereo not given): the Potency was 12.5 µM (active).

For the compound `CCOC(=O)c1cc(-c2ccccc2)sc1NC(=S)Nc1cc(C)ccn1`, the Potency is 18.4 µM (active).

As to `CCOC(=O)Nc1ccc2nc(-c3cscn3)[nH]c2c1`, the Potency is 8.86 µM (active).

For the compound `COc1cc(C(=O)NCCOc2cc(C)cc(C)c2)cc(OC)c1OC`, the Potency is 3.14 µM (active).

Consider `CC(/C=N/NC(=O)c1cc(-c2ccccc2)nc2ccccc12)=C\c1ccco1`, for which the Potency was 2.23 µM (active).

Consider `COc1ccc(C(=O)c2cc([N+](=O)[O-])ccc2N2CCCC2)cc1`, for which the Potency is 7.04 µM (active).

`COc1ccc2c(c1)c1nc3ccccc3nc1n2Cc1ccc(OC(C)C)c(OC)c1`: the Potency is 23.1 µM (active).

In the case of `CC1(C)Cc2ccccc2C2CC(O)C(=O)N21` (stereo not given), the Potency was 20.6 µM (active).

For the compound `Cc1cc(C)cc(C(=O)N2CC(=O)Nc3ccccc32)c1`, the Potency was 0.704 µM (active).

For the compound `Cc1cc(C)n2nc(C(=O)N/N=C/c3c4ccccc4cc4ccccc34)nc2n1`, the Potency is 15.8 µM (active).

`COc1cc(/C=C2\SC(=S)N(Nc3ncc(C(F)(F)F)cc3Cl)C2=O)ccc1O`: the Potency is 20.6 µM (active).

Consider `O=C(O)CSc1cc(NS(=O)(=O)c2cccc([N+](=O)[O-])c2)c2ccccc2c1O`, for which the max response is -17.9%.

Regarding `Cn1nnc2c[n+](CC(=O)c3ccc(Cl)cc3)cc(Br)c21`, the Potency was 19.8 µM (active).

Take `CC(=O)c1cccc(-c2ccnc3c2CC(C(=O)NCc2ccc(F)c(F)c2)O3)c1` (stereo not given): the Potency is 2.8 µM (active).

On to `O=[N+]([O-])c1ccc(Oc2cccc3cccnc23)c([N+](=O)[O-])c1`, for which the Potency was 12.5 µM (active).

In the case of `Cc1cccc(N=C2NC(=O)/C(=C/c3cccn3C)S2)c1`, the max response was -23.6%.

For `O=C(CCCCl)Oc1ccc2cc(-c3ccc4ccccc4n3)c(=O)oc2c1`, the max response is 32.5%.

Consider `O=C(NCc1cccc(F)c1)c1cccc2c1C(=O)c1ccc(N3CCCC3)cc1S2(=O)=O`, for which the Potency is 17.7 µM (active).

With `Cc1cn2c(N)c(C=C3C=C(Cl)C(=O)C(Cl)=C3)c(=O)nc2s1`, the max response is 34.2%.

As to `COc1cccc(C(=O)Nc2ncc3c(n2)CC(c2ccc(OC)cc2OC)CC3=O)c1` (stereo not given), the Potency was 17.7 µM (active).

In the case of `Cc1c(C(=O)C(=O)N2CCCc3ccccc32)c2ccccc2n1C`, the Potency was 11.2 µM (active).

As to `CCc1ccc(C(=O)NC(=S)Nc2ccc(N3CCOCC3)cc2)cc1`, the max response is 0.165%.

For the compound `COC(=O)c1cc(Nc2nc3ccccc3nc2NS(=O)(=O)c2ccc(C)cc2)ccc1Cl`, the max response is -22.7%.

With `Fc1cccc(Cc2c(-c3ccco3)nc3ccc(Br)cn23)c1`, the Potency was 14 µM (active).

Take `COc1ccccc1N1C(=O)c2cccc3c(C(=O)O)ccc(c23)C1=O`: the max response was 6.39%.

Consider `COc1ccc(N=Cc2c(O)n(-c3cccc(C)n3)c(=O)c3ccccc23)c(OC)c1`, for which the Potency is 6.51 µM (active).

Regarding `CC(C)NC(=S)N/N=C/c1sc(N2CCCCC2)nc1-c1cccs1`, the Potency is 20.6 µM (active).

`N#CC1=C(N)C(C#N)(C#N)[C@H](c2c(F)cccc2F)[C@H]2CC3(CC=C12)OCCO3`: the Potency is 16.4 µM (active).

In the case of `COc1ccc(/C=N/NC(=O)c2cccnc2)cc1CSc1ccccn1`, the Potency was 5.59 µM (active).

As to `COc1cc(-c2noc(C)c2C#Cc2ccc(N)cc2)cc(OC)c1OC`, the Potency is 0.444 µM (active).

On to `CC(O)CN(CC(C)O)c1ccc2c(c1)Cc1cc([N+](=O)[O-])ccc1-2` (stereo not given), for which the Potency is 0.58 µM (active).

In the case of `CC1CC(=O)C2=C(C1)OC(N)=C(C#N)C2c1coc2ccccc2c1=O` (stereo not given), the max response was -19.2%.

Consider `CCC(C)Sc1ccc(-c2nc3cc(C)ccn3c2NC2CCCCC2)cc1` (stereo not given), for which the max response was 26.9%.

Turning to `COc1ccc(S(=O)(=O)NCc2ccccn2)cc1NC(=O)c1ccc(C)cc1`, the Potency was 11.2 µM (active).

For the compound `COc1cc(CNCCSc2nnnn2C)ccc1OCc1c(F)cccc1Cl`, the max response was 28.9%.

As for `CN(C)c1ccc(/C=C2/C[N+](C)(C)C/C(=C/c3ccc(N(C)C)cc3)C2=O)cc1`, the Potency is 8.2 µM (active).

Take `CCOc1cc(-c2nnc(SCC(=O)NCc3ccccc3)nc2-c2ccc(OC)c(OCC)c2)ccc1OC`: the Potency is 2.31 µM (active).

In the case of `CN(C)c1ccc(/C=C/c2cc(N(C)C)nc3ccccc23)cc1`, the Potency was 6.51 µM (active).

For `CC(CC(=O)Nc1ccc2c(c1)c(=O)n(C)n2Cc1ccc(F)cc1)c1ccccc1` (stereo not given), the max response is -26%.

For `Cc1c(NC(=O)c2csc3c2CCCC3)c(=O)n(-c2ccccc2)n1C`, the max response was -8.09%.

Take `Cc1ccc(N=C2NC(=O)CC(C(=O)Nc3ccc4c(c3)OCO4)S2)cc1` (stereo not given): the max response is -13.3%.

Turning to `COc1ccc(CCNC(=O)CC2(CC3=NS(=O)(=O)c4ccccc4N3)CCCC2)cc1OC`, the max response is -1.6%.

Regarding `COc1cc(Cn2c3ccc(NC(=O)CCc4ccccc4)cc3c(=O)n2C)ccc1F`, the Potency was 3.53 µM (active).

As to `COc1ccc(NC(=O)c2sc3nc(-c4ccc(OC)cc4)cc(C(F)(F)F)c3c2N)cc1`, the Potency is 1.3 µM (active).

Turning to `COc1ccc2nc(Nc3nc(CSc4ccc(C)cc4)cc(=O)[nH]3)nc(C)c2c1`, the max response was -26.4%.

Regarding `COc1ccc(NC(=O)C2(C)Cc3c(-c4cccc(NC(C)=O)c4)ccnc3O2)cn1` (stereo not given), the Potency is 1.98 µM (active).

On to `COc1ccccc1N1CCN(C(=O)c2cc(=O)c3cc(C)cc(C)c3o2)CC1`, for which the Potency is 0.158 µM (active).

For the compound `CC(=O)Nc1ccc(-c2ccnc3c2CC(C(=O)NCc2ccccc2)O3)cc1` (stereo not given), the Potency was 0.444 µM (active).

Consider `Cc1ccc(NC(=O)CSc2ccccc2NC(=O)c2cccc(Cl)c2)cc1Cl`, for which the max response was 5.07%.

Consider `CCOc1cc(C#N)c(NC(=O)c2cccnc2)cc1OCC`, for which the Potency was 7.04 µM (active).

For the compound `Cc1ccc(-n2nc3c(SCCN4CCOCC4)nnc(C)c3c2C)cc1`, the max response is -27.8%.

Regarding `O=Cc1sc(Nc2ccccc2)nc1Cl`, the Potency is 20.6 µM (active).

Take `C/C(=N\NC(=O)c1cc(C)nc2ccccc12)c1ccncc1`: the max response was -20.6%.

Consider `COc1ccc2c(n1)Sc1nc3ccccc3nc1N2`, for which the Potency was 3.26 µM (active).

As to `C[n+]1ccc(/C=C/c2c[nH]c3ccccc23)cc1`, the Potency is 8.2 µM (active).

In the case of `COc1cccc(C(=O)N/N=C/C(Br)=C/c2ccccc2)c1`, the Potency is 2.23 µM (active).

Consider `Cc1ccc(/C=C2/NC(=O)N(Cc3ccccc3)C2=O)s1`, for which the Potency is 20.6 µM (active).

For `CN(C)c1ccc2ccc3cccc4ccc1c2c34`, the Potency is 13 µM (active).

`CCOc1cc(C(=O)NN=C2CCCC2)cc(OCC)c1OCC`: the max response is -1.27%.

For the compound `CN1CCCc2cc(/C=C/c3ccnc4ccccc34)ccc21`, the Potency was 5.8 µM (active).

For the compound `CC(C)(C)NCC(=Cc1ccccc1)C(=O)c1ccccc1`, the max response is -3.58%.

Consider `Cc1ccc(-n2nc3c(N4CCCC(C(=O)NCc5ccccc5C)C4)nnc(C)c3c2C)cc1` (stereo not given), for which the max response is -1.78%.

As for `Cc1ccc2nc3sc(C(=O)N4CCCc5ccccc54)c(N)c3cc2c1`, the Potency was 7.9 µM (active).

For `CCN(CC)c1ccc2cc(-c3nnc(-c4ccccc4)o3)c(=O)oc2c1`, the max response was 49.6%.

On to `COc1ccc(C(=O)/C=C/Nc2ccc([N+](=O)[O-])cc2C)c(OC)c1`, for which the Potency was 23.1 µM (active).

With `Cn1nnnc1SCCNCc1cc(Br)ccc1OCc1ccccc1Cl`, the max response was -13.4%.

With `O=C1CCCN1c1ccc(S(=O)(=O)Nc2ccc3c(c2)OCCO3)cc1`, the Potency was 5.59 µM (active).

As to `CC(C)N1CCc2c(sc(NC(=O)c3ccc(S(=O)(=O)N4CCOCC4)cc3)c2C#N)C1`, the Potency was 8.2 µM (active).

In the case of `O=[N+]([O-])c1ccc(N=Nc2ccc(O)c3ccccc23)cc1`, the Potency was 11.2 µM (active).

`CCOc1ccccc1NC(=O)Cn1nnc(C(=O)NCc2cccs2)c1N`: the Potency was 0.651 µM (active).

For the compound `CCOC(=O)/C=c1/s/c(=C\c2c(OC)ccc3ccccc23)c(=O)n1CC(=O)NCC1CCCO1` (stereo not given), the Potency was 11.2 µM (active).

Regarding `O=C1/C(=C/c2ccc(N3CCCC3)cc2)NC(=S)N1C1CC1`, the Potency was 7.31 µM (active).

For the compound `O=c1c2ccccc2sc2ccc(NCCCN3CCOCC3)cc12`, the Potency is 23.1 µM (active).

For `Cc1cccc(N2CCN(C(=O)c3ccncc3)CC2)c1C`, the Potency is 12.5 µM (active).

Turning to `CN(C)c1ccc(/C=C/c2cc[n+](C)cc2)cc1`, the Potency is 12.5 µM (active).
